# Screening results from PubChem.
# HP1b chromo inh = HP1-beta chromodomain-methylated histone interaction inhibition. P83916. AlphaScreen HP1-beta / biotin-H3K9me3 peptide binding. Potency, µM (series often up to 114 µM), for inactives: top-dose activity change, negative = inhibition, usual class: inhibitors. 0.56% of 390,000 active. AID 540317; note: nearly all actives have a fitted effect of over 70% in size
#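 Compound inhibition of the preformed complex between 50 nM HP1-beta and 50 nM biotinylated H3K9me3 peptide was read by AlphaScreen. Buffer was PBS pH 7.4 with 0.01% Tween-20. Incubations ran 30 min at room temperature, with 10 ug/mL donor/acceptor beads.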
# Sfp PPTase inh = inhibitors of Bacillus subtilis Sfp phosphopantetheinyl transferase. Potency, µM, without a hit: largest response in the series, negative = inhibition, usual class: inhibitors. 3.5% of 310,000 active. Biochemical Sfp PPTase activity, qHTS. Q9F4F7;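 note: the enzyme is Sfp with the accession as filed and its product quenches rhodamine fluorescence; 0% = enzyme reaction without inhibitor and -100% = no enzyme wells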
#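 After 15 min at room temperature with compound, 15 nM Sfp received 5 uM rhodamine-CoA plus 12.5 uM BHQ-2-ybbR (50 mM Hepes pH 7.6, 10 mM MgCl2). Rate came from the fluorescence difference over 30 min, ex 525/em 598 nm.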
# BAZ2B block = blocks human BAZ2B. Q9UIF8. AlphaScreen BAZ2B-H3K14Ac peptide displacement. Potency, µM (top dose mostly 114 µM), for inactives: at the top dose activity change, negative = inhibition, hits mostly inhibitors. 4.4% of 360,000 active. AID 504333; note: % is set by controls: 0 for no effect and ±100 for the full control effect; nearly all actives have a fitted effect of over 60% in size
# Target sequence (Q9UIF8 whole entry, looked up): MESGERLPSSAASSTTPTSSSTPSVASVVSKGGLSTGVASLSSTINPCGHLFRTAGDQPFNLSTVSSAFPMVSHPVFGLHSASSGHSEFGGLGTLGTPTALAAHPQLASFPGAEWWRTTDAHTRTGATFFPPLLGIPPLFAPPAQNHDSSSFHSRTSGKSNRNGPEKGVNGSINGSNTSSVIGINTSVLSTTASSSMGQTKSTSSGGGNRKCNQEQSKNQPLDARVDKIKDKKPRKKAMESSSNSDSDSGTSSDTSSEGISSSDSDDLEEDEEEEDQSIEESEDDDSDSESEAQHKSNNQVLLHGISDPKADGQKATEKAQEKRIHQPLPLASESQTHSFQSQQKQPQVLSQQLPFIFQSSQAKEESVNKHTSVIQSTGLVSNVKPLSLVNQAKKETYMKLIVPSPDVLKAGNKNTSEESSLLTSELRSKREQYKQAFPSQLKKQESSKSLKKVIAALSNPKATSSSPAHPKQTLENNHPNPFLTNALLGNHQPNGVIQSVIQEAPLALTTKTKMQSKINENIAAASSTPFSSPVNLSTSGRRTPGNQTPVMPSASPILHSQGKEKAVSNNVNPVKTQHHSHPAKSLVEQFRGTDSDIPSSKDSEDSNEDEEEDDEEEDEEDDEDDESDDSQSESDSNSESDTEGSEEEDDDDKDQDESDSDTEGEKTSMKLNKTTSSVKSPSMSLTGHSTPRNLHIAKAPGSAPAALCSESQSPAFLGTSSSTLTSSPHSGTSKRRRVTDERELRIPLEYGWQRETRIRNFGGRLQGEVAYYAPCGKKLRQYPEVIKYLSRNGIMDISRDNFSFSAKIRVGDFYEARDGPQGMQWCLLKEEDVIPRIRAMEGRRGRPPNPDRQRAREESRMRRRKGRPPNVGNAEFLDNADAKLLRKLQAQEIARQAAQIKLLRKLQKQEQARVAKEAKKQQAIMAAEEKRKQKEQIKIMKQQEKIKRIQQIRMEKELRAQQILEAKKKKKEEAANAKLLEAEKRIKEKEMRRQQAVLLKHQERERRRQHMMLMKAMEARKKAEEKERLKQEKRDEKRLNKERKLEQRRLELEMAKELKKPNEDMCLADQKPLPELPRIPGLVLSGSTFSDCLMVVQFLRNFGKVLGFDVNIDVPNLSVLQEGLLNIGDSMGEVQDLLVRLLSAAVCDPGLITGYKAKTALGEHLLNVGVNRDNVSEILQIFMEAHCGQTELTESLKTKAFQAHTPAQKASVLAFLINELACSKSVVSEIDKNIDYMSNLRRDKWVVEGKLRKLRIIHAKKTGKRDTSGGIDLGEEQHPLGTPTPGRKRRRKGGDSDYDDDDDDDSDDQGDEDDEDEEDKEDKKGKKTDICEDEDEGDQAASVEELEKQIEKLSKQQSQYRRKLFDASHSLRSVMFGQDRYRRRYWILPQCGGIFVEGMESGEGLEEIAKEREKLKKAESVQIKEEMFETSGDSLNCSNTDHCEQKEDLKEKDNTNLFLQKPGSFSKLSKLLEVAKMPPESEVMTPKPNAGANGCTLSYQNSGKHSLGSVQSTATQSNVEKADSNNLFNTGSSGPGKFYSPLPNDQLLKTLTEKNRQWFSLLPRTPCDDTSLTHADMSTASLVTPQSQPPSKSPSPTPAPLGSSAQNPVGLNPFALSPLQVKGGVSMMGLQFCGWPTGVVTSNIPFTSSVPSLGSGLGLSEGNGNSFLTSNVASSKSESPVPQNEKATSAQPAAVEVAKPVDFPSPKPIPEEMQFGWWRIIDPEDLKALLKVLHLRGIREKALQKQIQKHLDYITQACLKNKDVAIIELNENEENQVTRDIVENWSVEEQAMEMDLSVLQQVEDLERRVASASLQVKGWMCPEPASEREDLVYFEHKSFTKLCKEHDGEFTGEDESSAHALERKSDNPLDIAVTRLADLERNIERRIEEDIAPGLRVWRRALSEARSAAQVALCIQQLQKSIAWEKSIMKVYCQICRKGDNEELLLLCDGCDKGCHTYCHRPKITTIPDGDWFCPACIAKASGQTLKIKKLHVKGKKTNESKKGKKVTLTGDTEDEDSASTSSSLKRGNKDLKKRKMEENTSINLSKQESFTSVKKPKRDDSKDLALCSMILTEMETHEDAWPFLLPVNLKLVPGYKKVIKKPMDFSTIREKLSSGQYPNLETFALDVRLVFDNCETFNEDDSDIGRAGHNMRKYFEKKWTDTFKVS
#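 Protein-peptide AlphaScreen: BAZ2B 50 nM, b-H3K14Ac 50 nM, 1x PBS pH 7.4 + 0.01% Tween-20. Preincubation 30 min RT; cpd 30 min RT (top 110 uM); beads 20 min RT, light-protected.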
# L3MBTL1 inh = inhibitors of human L3MBTL1; AlphaScreen L3MBTL1–H3K9me1 peptide binding; 0.66% of 230,000 active; Potency, µM (titrated, usually from 57.1 µM), for the others: at the top dose activity, negative = inhibition, usual class: inhibitors; AID 485360; note: % is set by controls: 0 for no effect and ±100 for the full control effect; nearly all actives have a fitted effect of over 60% in size
#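 First, the protein-peptide complex forms for 30 min at room temperature (L3MBTL1 50 nM, biotinylated H3K9me1 peptide 75 nM). Next, compounds are pin-transferred and incubated 30 min. Finally, AlphaScreen beads are added and read after 30 min.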
# G9a block = inhibitors of human histone lysine methyltransferase G9a | G9a H3K9 monomethylation, AlphaScreen, 2 h | AID 504332 | Potency, µM (top dose mostly 102 µM), inactives show top-dose activity, negative = inhibition, most hits filed as inhibitors | 8.8% of 350,000 active | Q96KQ7; note: % is set by controls: 0 for no effect and ±100 for the full control effect; nearly all actives have a fitted effect of over 75% in size
#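 Enzyme 20 nM + cpd, 15 min RT; add b-H3K9 pep 500 nM / SAM 20 uM; 2 h RT; anti-H3K9me1 Ab 0.5 ug/mL + SA donor / anti-rabbit acceptor beads 20 ug/mL each, 10 min; AlphaScreen read.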
# JMJD2A Tudor inh = JMJD2A Tudor domain (human) inhibition | O75164 | 4.4% of 390,000 active | Potency, µM (top dose mostly 114 µM), for the others: at the highest dose activity change, negative = inhibition, hits mostly inhibitors | AlphaScreen JMJD2A-Tudor / H3K4me3 peptide binding; note: % is set by controls: 0 for no effect and ±100 for the full control effect; nearly all actives have a fitted effect of over 50% in size
# An asterisk follows results filed as active; ? = inconclusive; · = not tested or not shown; [ ] = another dose, or the depositor's remark. Rows were chosen to be rich in hits. Some 12% of all compounds tested hit in one or more screens of this group. Calls come from the whole dose curve; as a rule, active = well fitted curve in the direction sought with a large enough effect; inconclusive = small, poorly fitted or top-dose-only effect, or another doubt; inactive = no such curve, though single readings can be large; an effect the other way counts as inactive or inconclusive. Potency is the fitted concentration of half-maximal effect.
SMILES,HP1b chromo inh,Sfp PPTase inh,BAZ2B block,L3MBTL1 inh,G9a block,JMJD2A Tudor inh
CC(=O)N/C(=C\c1ccc(F)cc1)C(=O)NC(C(=O)O)C(C)C (stereo not given),44%,12%,-37%,8%,56µM*,-17%
CCOc1ccccc1NC(=O)CN(C)S(=O)(=O)c1ccc2nc(C)sc2c1,21%,·,-1%,·,-9%[59 µM],-10%
CCN(CC)c1ccc(C=Nc2cc(C)cc(C)c2)c(O)c1,-4%,-2%,9%,-6%,8.9µM*,-20%
COc1ccc(NC(=S)N(Cc2ccc(Cl)cc2)Cc2ccc(C(=O)O)cc2)cc1Cl,12%,50µM*,?,·,?,-25%
Cc1nc(-c2ccc(S(=O)(=O)Nc3ccc(C)c(C)c3)s2)cs1,·,·,·,·,·,-17%
O=C(COC(=O)c1cccnc1Cl)Nc1ccc(N2CCCCC2)cc1,-7%,·,-39%,-4%,-9%[2.33 µM],?
COC(=O)CSc1nc(-c2cccs2)ccc1C#N,38%,40µM*,11%,4%,32µM*,-3%
Cc1ccc(C(=O)C[n+]2ccc(Cc3ccccc3)cc2)cc1,33%,11%,-14%,12%,45µM*,0%
CN(C)c1ccc(C(=O)c2ccc(N(C)C)c(N)c2)cc1N,?,2%,50µM*,-16%,79µM*,56µM*
O=C(O)CC1(CC(=O)Nc2cc3ccccc3cn2)CCCCC1,31%,12%,-29%,-4%,89µM*,-5%
Cc1cccc(NC(=O)CSc2nccn2Cc2ccc(F)cc2)c1C,12%[57 µM],·,-34%,·,-3%[59 µM],-18%
Cc1oc(C(C)(C)C)cc1C(=O)NC(Cc1ccccc1)C(=O)O (stereo not given),21%,20%,-10%,-4%,1%,-21%
COC(=O)[C@@]1(Cc2ccccc2)[C@H]2c3cc(C(=O)N4CCCC4)n(C)c3C[C@H]2CN1C(=O)c1ccccc1,·,12%,·,·,·,·
O=S(=O)(CCOc1ccccc1)N1CCOCC1,16%,2%,6%,5%,79µM*,4%
O=C(Nc1ccc(Cl)c(Cl)c1)Nc1nccs1,13%,56µM*,-35%,·,?,-20%
Cc1cc(NC(=S)N(Cc2ccc(Cl)cc2)Cc2ccc(C(=O)O)cc2)ccc1Cl,4%,-6%,?,·,?,-24%
CCOC(=O)CC(=O)CSc1[nH]c(=O)cc(C)c1C#N,45%,50µM*,-30%,·,1%[59 µM],-16%
O=C(Cc1ccc(Cl)cc1)NCCS(=O)(=O)N1CCN(c2ccccc2)CC1,1%,·,9%,1%,-1%[0.501 µM],-17%
CC1=C(C(=O)Nc2ccc(C)cc2C)C(c2ccc(Br)cc2)n2ncc(C(=O)Nc3cccc(C)c3)c2N1 (stereo not given),25%,·,7%[57.1 µM],·,-27%[59 µM],-11%
CCCCn1c(N)c(N(CCOC)C(=O)C2CC(=O)N(Cc3ccc(C)cc3)C2)c(=O)[nH]c1=O (stereo not given),24%,·,-2%,9%,50µM*,-7%
CCOC(=O)CSc1nnc(-c2ccoc2C)n1-c1ccc(OCC)cc1,-7%,56µM*,-33%,-4%,?,-27%
CN1CCN(C(CNC(=O)C(=O)Nc2ccccc2C#N)c2ccc3c(c2)OCO3)CC1 (stereo not given),10%[57 µM],·,4%,·,3%[59 µM],-12%
CCOC(=O)COc1ccc(/C=C2\NC(=S)N(CC)C2=O)cc1,30%,3%,-6%,-9%,7%[59 µM],-12%
Cc1ccc(NC(=O)c2ccc3snnc3c2)cc1Cl,40%,·,-16%,·,10%[59 µM],-2%
COc1ccc(OCC(=O)N/N=C/c2cccc3cccnc23)cc1,19%,·,·,·,·,79µM*
SMILES,HP1b chromo inh,Sfp PPTase inh,BAZ2B block,L3MBTL1 inh,G9a block,JMJD2A Tudor inh
COc1cccc(NC(=O)C2CCN(Cc3cnn(-c4ccccc4)c3-n3cccc3)CC2)c1,4%,12%,-6%,·,?,?
COC(=O)CN1C(=O)Nc2ccc(Br)cc2C1c1ccccc1Cl (stereo not given),18%,-23%,4%,·,71µM*,-17%
O=C(O)Cn1c(=O)c2c3c(sc2n(Cc2ccccc2)c1=O)CCCC3,59%,8%,89µM*,·,-34%,0%
S=c1[nH]nc(-c2ccco2)n1/N=C/c1ccccc1Cl,22%,?,1%,-8%,1.4µM*,32µM*
N=c1oc2ccc3ccccc3c2cc1C(N)=S,-8%,?,-32%,-16%,20µM*,-26%
CN(C)S(=O)(=O)c1ccc(N2CCCC2)c(C(=O)Nc2ccccc2F)c1,16%,·,4%,7%,?,-4%
Cc1ccc(NC(=O)C2CCCN2S(=O)(=O)c2ccc3nc(-c4ccccc4)[nH]c3c2)cc1F (stereo not given),29%,·,-36%,·,-29%[59 µM],?
CC(C)C1C(=O)NC(=S)N1S(=O)(=O)c1ccc(C(C)(C)C)cc1 (stereo not given),-10%,4%,-7%,·,3.2µM*,-12%
Cc1ccc(NC(=O)Nc2c(C)n(C)n(-c3ccccc3)c2=O)cc1C,?,5%,-16%,·,-23%,14µM*
CN(C)c1cc(-c2ccc(Cl)cc2Cl)oc(=O)c1Cl,18%,?,89µM*,-14%,·,-9%
O=C(CC(=O)NCCc1ccccc1)NCCc1ccccc1,13%,16%,-20%,·,11%,-12%
COc1ccc(NC(=O)CSc2sc3c(O)cc(=O)[nH]c3c2C#N)c(OC)c1,?,?,79µM*,·,79µM*,?
CCOC(=O)c1cnc2c(Cl)cc(Cl)cc2c1Nc1ccccc1OC,37%,·,0%,·,-4%[59 µM],-6%
COc1cccc(C2C(C#N)=C(NC(=O)CCc3ccccc3)Oc3ccc4ccccc4c32)c1 (stereo not given),·,·,·,·,·,-24%
CCN(CC)C(=O)[C@H]1CC(CC(=O)NCCC2=CCCCC2)C(=O)N2CCc3c([nH]c4ccc(OC)cc34)[C@]12C (stereo not given in full),36%,·,·,-1%,·,-27%
O=C(CCCCCNC(=S)Nc1ccccc1)C[N+](=O)[O-],7%,-28%,-32%,-7%,45µM*,-19%
Cc1c(Cl)cccc1NC(=O)NCc1c(-n2cccc2)sc2c1CCCC2,12%,·,-26%,·,-49%[59 µM],-25%
CCOc1ccc2nc(SCC(=O)N3CCCCCC3)c(C#N)cc2c1,36%,-11%,?,·,-2%[12.7 µM],8%
